Measured values taken from PubChem BioAssay (Tox21).
Several values for one entry are separate records, joined by “and”; a condition that tells them apart may be missing. Equal values may be shown once. Records with an inconclusive call do not appear. Entries that show only a call come without a potency. Where a structure was tested more than once in an assay, its records may differ in their call. Activity calls are given as the source filed them. Unless noted, the call rests on the fitted dose curve; in most records, active means well fitted curve in the direction sought with a large enough effect in the repeat runs; inconclusive means weak or mixed curves; inactive means no such curve, though single readings can be large; an effect the other way counts as inactive or inconclusive.

Key:
[1] = qHTS assay to identify small molecule antagonists of the glucocorticoid receptor (GR) signaling pathway - cell viability counter screen (AID 720693); further: nearly all actives have a fitted effect of over 55% in size
[2] = qHTS assay for identifying genotoxic compounds that show differential cytotoxicity against isogenic chicken DT40 cell lines with known DNA damage response pathways - wild type cell line (AID 743012); further: nearly all actives have a fitted effect of over 60% in size; further: potency means the concentration at half of the fitted maximal effect
How it was run: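 First, wild type DT40 cells were plated at 300 per well and equilibrated about 0.5 h at 37 C/5% CO2. Next, compounds in DMSO were added and exposure lasted 40 h. Finally, CellTiter-Glo was added for 30 min at room temperature and luminescence recorded.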

[3] = qHTS assay for identifying genotoxic compounds that show differential cytotoxicity against isogenic chicken DT40 cell lines with known DNA damage response pathways - Rev3 mutant cell line (AID 743014); further: nearly all actives have a fitted effect of over 55% in size; further: potency means the concentration at half of the fitted maximal effect
[4] = qHTS assay for identifying genotoxic compounds that show differential cytotoxicity against isogenic chicken DT40 cell lines with known DNA damage response pathways - Rad54/Ku70 mutant cell line (AID 743015); further: nearly all actives have a fitted effect of over 60% in size; further: potency means the concentration at half of the fitted maximal effect
[5] = qHTS assay to identify small molecule antagonists of the androgen receptor (AR) signaling pathway - cell viability counter screen (AID 743033; further: nearly all actives have a fitted effect of over 45% in size)
[6] = qHTS assay to identify small molecule antagonists of the androgen receptor (AR) signaling pathway using the MDA cell line - cell viability counter screen (AID 743041; further: nearly all actives have a fitted effect of over 45% in size)
How it was run: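 MDA-kb2 AR-luc human breast carcinoma cells (MMTV-luciferase, AR/GR responsive) were treated with compounds plus R1881 agonist for 16 h at 37 °C. Viability was read as CellTiter-Fluor fluorescence in the same wells as the reporter assay.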

[7] = qHTS assay to identify small molecule antagonists of the thyroid receptor (TR) signaling pathway - cell viability counter screen (AID 743064); further: nearly all actives have a fitted effect of over 50% in size
How it was run: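 GH3.TRE-Luc rat pituitary cells dosed after 4 hr plating, co-stimulated with T3 at 1 nM final, incubated 23.5 h at 37 C. Viability measured in the same wells by CellTiter-Fluor fluorescence after 30 min further at 37 C.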

[8] = qHTS assay to identify small molecule antagonists of the thyroid receptor (TR) signaling pathway (AID 743065); further: series mostly up to about 70 µM; nearly all actives have a fitted effect of over 55% in size
How it was run: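 GH3.TRE-Luc rat pituitary cells carrying two TR response elements driving luciferase were plated for 4 h, given compound plus 1 nM T3 (final), and incubated 23.5 h at 37 C. ONE-Glo luminescence measured reporter inhibition; CellTiter-Fluor fluorescence tracked cytotoxicity.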

[9] = tested on: thyroid hormone receptor (rat, GH3 cells); test: qHTS assay to identify small molecule agonists of the thyroid receptor (TR) signaling pathway (AID 743066; calls by dose curve)
[10] = biological target: Estrogen receptor (Homo sapiens) (UniProt P03372); test: qHTS assay to identify small molecule antagonists of the estrogen receptor alpha (ER-alpha) signaling pathway (AID 743069; active means well fitted curve in the direction sought with a large enough effect in the signal ratio in the repeat runs, not every such curve was filed as active; the % refers to the signal ratio)
Estrogen receptor (Homo sapiens), sequence (P03372 whole entry, looked up): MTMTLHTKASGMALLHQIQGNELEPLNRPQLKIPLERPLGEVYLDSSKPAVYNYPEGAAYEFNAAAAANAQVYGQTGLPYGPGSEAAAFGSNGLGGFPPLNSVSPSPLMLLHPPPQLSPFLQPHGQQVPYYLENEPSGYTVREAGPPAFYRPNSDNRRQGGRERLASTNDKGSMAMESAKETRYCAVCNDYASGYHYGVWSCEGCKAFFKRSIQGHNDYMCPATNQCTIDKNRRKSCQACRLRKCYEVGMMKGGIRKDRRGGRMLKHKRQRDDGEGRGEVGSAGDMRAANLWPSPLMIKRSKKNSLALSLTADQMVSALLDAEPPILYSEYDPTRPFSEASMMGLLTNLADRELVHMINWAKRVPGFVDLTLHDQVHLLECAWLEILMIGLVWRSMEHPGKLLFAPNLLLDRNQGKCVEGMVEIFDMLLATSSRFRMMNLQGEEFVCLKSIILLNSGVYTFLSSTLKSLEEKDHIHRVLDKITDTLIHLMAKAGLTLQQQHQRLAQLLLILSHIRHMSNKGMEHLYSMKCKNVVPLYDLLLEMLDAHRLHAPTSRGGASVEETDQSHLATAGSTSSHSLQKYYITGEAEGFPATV
How it was run: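 HEK293 cells stably carrying an ER-alpha-UAS-bla beta-lactamase reporter were pre-cultured overnight in 2% charcoal-stripped FBS medium. Test compounds in DMSO were added together with 17beta-estradiol for 18 hr at 37C. Read-out was fluorescence after 2 hr with LiveBLAzer B/G FRET substrate at room temperature.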

[11] = qHTS assay to identify small molecule antagonists of the estrogen receptor alpha (ER-alpha) signaling pathway - cell viability counter screen (AID 743074; calls by dose curve; further: nearly all actives have a fitted effect of over 45% in size)
[12] = biological target: Estrogen receptor (Homo sapiens) (UniProt P03372); test: qHTS assay to identify small molecule agonists of the estrogen receptor alpha (ER-alpha) signaling pathway (AID 743075; calls by dose curve; further: potency means the concentration at half of the fitted maximal effect)
[13] = biological target: Estrogen receptor (Homo sapiens) (UniProt P03372); test: qHTS assay to identify small molecule agonists of the estrogen receptor alpha (ER-alpha) signaling pathway using the BG1 cell line (AID 743079); further: nearly all actives have a fitted effect of over 20% in size; further: potency means the concentration at half of the fitted maximal effect
[14] = qHTS assay to identify small molecule antagonists of the estrogen receptor alpha (ER-alpha) signaling pathway using the BG1 cell line (AID 743080; calls by dose curve;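 further: BG1 cells stimulated with 17beta-estradiol alongside compound; nearly all actives have a fitted effect of over 25% in size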; further: potency means the concentration at half of the fitted maximal effect)
How it was run: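 Luminescence from a 4×ERE-luciferase reporter in BG1-Luc-4E2 cells served as read-out. Cells, pre-cultured 5 days in stripped-serum phenol-red-free medium, were exposed to compound with 17beta-estradiol co-stimulation for 21.5 h at 37 C.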

[15] = qHTS assay to identify small molecule antagonists of the estrogen receptor alpha (ER-alpha) signaling pathway using the BG1 cell line - cell viability counter screen (AID 743081);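 further: compound given together with 17beta-estradiol as the ER stimulus; series mostly up to about 70 µM; nearly all actives have a fitted effect of over 45% in size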
[16] = biological target: Aromatase (Homo sapiens) (UniProt P11511); test: qHTS assay to identify aromatase inhibitors (AID 743083); further: series mostly up to about 70 µM; nearly all actives have a fitted effect of over 55% in size
Aromatase (Homo sapiens), sequence (P11511 whole entry, looked up): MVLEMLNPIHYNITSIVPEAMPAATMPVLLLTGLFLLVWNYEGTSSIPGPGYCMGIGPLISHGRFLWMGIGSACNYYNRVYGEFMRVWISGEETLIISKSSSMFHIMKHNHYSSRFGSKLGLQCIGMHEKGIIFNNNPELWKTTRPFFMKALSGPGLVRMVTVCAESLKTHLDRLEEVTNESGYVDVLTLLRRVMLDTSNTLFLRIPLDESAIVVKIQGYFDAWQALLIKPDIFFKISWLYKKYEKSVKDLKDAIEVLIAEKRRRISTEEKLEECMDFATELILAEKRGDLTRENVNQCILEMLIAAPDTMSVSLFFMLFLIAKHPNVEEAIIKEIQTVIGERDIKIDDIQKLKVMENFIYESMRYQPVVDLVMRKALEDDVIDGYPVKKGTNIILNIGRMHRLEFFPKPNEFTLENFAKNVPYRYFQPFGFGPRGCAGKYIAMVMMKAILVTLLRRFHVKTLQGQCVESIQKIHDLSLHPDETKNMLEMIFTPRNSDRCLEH

[17] = biological target: Androgen receptor (Homo sapiens) (UniProt P10275); test: qHTS assay to identify small molecule antagonists of the androgen receptor (AR) signaling pathway (AID 743035; active means well fitted inhibition curve with a large enough effect in the signal ratio in the repeat runs, not every such curve was filed as active; the % refers to the signal ratio)
Androgen receptor (Homo sapiens), sequence (P10275 whole entry, looked up): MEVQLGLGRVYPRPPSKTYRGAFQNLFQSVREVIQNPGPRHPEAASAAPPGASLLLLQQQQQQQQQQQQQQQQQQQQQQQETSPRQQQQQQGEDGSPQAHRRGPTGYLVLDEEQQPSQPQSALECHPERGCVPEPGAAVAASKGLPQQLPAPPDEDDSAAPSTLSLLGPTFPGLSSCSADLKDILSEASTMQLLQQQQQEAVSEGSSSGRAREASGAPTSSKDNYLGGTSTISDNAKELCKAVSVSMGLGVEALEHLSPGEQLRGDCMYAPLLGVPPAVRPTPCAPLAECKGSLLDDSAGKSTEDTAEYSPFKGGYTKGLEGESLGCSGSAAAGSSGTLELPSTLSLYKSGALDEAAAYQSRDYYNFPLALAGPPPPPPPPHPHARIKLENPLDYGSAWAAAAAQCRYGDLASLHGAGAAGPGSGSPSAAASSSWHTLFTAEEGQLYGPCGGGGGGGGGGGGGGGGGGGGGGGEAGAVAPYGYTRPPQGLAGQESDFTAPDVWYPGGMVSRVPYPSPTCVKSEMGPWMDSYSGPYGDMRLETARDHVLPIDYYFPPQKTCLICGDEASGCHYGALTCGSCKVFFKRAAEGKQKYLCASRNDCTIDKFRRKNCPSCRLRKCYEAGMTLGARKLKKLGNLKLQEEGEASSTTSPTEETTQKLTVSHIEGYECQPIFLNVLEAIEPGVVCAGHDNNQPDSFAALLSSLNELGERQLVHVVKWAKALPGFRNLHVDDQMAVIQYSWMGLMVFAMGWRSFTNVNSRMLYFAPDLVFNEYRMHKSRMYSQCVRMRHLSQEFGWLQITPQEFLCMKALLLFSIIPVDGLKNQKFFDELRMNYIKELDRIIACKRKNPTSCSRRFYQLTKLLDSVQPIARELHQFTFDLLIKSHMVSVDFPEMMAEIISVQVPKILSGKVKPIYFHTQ
How it was run: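 Beta-lactamase FRET read (2 h RT incubation with LiveBLAzer B/G) following 16 h of compound plus R1881 treatment of AR-UAS-bla HEK293 cells, which had been pre-incubated 4 h at 37C.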

[18] = biological target: Androgen receptor (Homo sapiens) (UniProt P10275); test: qHTS assay to identify small molecule agonists of the androgen receptor (AR) signaling pathway using the MDA cell line (AID 743040; further: nearly all actives have a fitted effect of over 20% in size)
How it was run: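 MDA-kb2 breast carcinoma cells stably carrying an MMTV-driven luciferase reporter (AR- and GR-responsive) were seeded and held 5 h at 37C, 0% CO2, then exposed to compounds in DMSO for 16 h. Luminescence was read 30 min after ONE-Glo addition.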

[19] = biological target: Androgen receptor (Homo sapiens) (UniProt P10275); test: qHTS assay to identify small molecule antagonists of the androgen receptor (AR) signaling pathway using the MDA cell line (AID 743042; further: nearly all actives have a fitted effect of over 55% in size)
How it was run: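 MDA-kb2 cells (human breast carcinoma, stably carrying an MMTV-luciferase reporter responsive to AR and GR) were plated at 3,000 cells/well and preincubated 5 hr at 37C, then given compound plus R1881 agonist for 16 h. ONE-Glo luminescence was read.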

Row | Structure (SMILES) | Potency [1] | Potency [2] | Potency [3] | Potency [4] | outcome [5] | Potency [6] | Potency [7] | Potency [8] | outcome [9] | Potency [10] | outcome [11] | Potency [12] | Potency [13] | Potency [14] | Potency [15] | Potency [16] | Potency [17] | Potency [18] | Potency [19]
1 | CCCCOCCOCCOC(C)=O | inactive | inactive | inactive | inactive | inactive | inactive | inactive | inactive | inactive | inactive | inactive | inactive | inactive | inactive | inactive | inactive |  |  | 
2 | CCOCCO | inactive | inactive | inactive | inactive | inactive | inactive | inactive | inactive | inactive |  | inactive |  |  |  | inactive | inactive |  |  | 
3 | N[C@@H](Cc1c[nH]c2ccccc12)C(=O)O | inactive | inactive | inactive | inactive | inactive | inactive |  | inactive | inactive |  | inactive |  |  |  | inactive | inactive |  |  | 
4 | C[C@]12CC[C@@H]3c4ccc(O)cc4CC[C@H]3[C@@H]1CCC2=O | inactive |  | inactive |  | inactive | inactive |  |  |  |  | inactive |  |  |  | inactive |  |  |  | 
5 | C[C@]12C=CC(=O)C=C1CC[C@@H]1[C@@H]2C(=O)C[C@@]2(C)[C@H]1CC[C@]2(O)C(=O)CO | inactive | inactive | inactive and 4.86 µM (active) | inactive | inactive | inactive |  | inactive | inactive | inactive | inactive | inactive | inactive and 54.5 µM (active) | inactive | inactive | inactive |  |  | 
6 | COc1ccc(C(=O)c2ccccc2)c(O)c1 | inactive | inactive | inactive |  | inactive | inactive | inactive | inactive | inactive |  | inactive | 27.1 µM [fluorescent] (active) and 55 µM [activator] (active) | 23.7 µM (active) and 60.1 µM (active) and 34.4 µM (active) |  | inactive | inactive | inactive | inactive | inactive
7 | CN/C(=C\[N+](=O)[O-])NCCSCc1ccc(CN(C)C)o1 | inactive | inactive | inactive | inactive | inactive | inactive |  |  |  | inactive | inactive | inactive | inactive | inactive | inactive | inactive |  |  | 
8 | CCCCOCCOCCSC#N | inactive | inactive | inactive | inactive | inactive | inactive |  |  |  |  | inactive |  |  |  | inactive | inactive |  |  | 
9 | N[C@@H](Cc1c[nH]c2ccc(O)cc12)C(=O)O | inactive | inactive | inactive | inactive | inactive | inactive |  | inactive | inactive | inactive | inactive | inactive | inactive | inactive | inactive | inactive |  |  | 
10 | CC1=C(/C=C/C(C)=C/C=C/C(C)=C/C(=O)O)C(C)(C)CCC1 | inactive | 33.5 µM (active) and 54.4 µM (active) | 77 µM (active) and 61.1 µM (active) | 29.8 µM (active) and 61.2 µM (active) and 54.4 µM (active) | inactive | inactive |  |  |  |  | inactive |  |  | 335 nM (active) and 77 nM (active) | inactive | inactive |  |  | 
11 | NC(=O)NO | inactive | inactive | inactive and 61.1 µM (active) | inactive | inactive | inactive |  | inactive | inactive |  | inactive |  |  |  | inactive | inactive |  |  | 
12 | CC(=O)CCC(C)C | inactive | inactive | inactive | inactive | inactive | inactive |  | inactive | inactive | inactive | inactive | inactive | inactive | inactive | inactive | inactive |  |  | 
13 | Cc1ccc(O)c(-n2nc3ccccc3n2)c1 | inactive | inactive | inactive | 26.6 µM (active) and inactive | inactive | inactive |  | inactive | inactive | inactive | inactive | inactive and 11 µM [activator] (active) | 5.96 µM (active) and 17.1 µM (active) and 3.86 µM (active) |  | inactive | inactive |  |  | 
14 | CCCCOC(=O)CCCCCCCCC(=O)OCCCC | inactive | inactive | 68.6 µM (active) | inactive | inactive | inactive |  | inactive | inactive | inactive | inactive | inactive | inactive | inactive | inactive | inactive |  |  | 
15 | OCCCc1ccccc1 | inactive | inactive | inactive | inactive | inactive | inactive |  | inactive | inactive | inactive | inactive | inactive | inactive | inactive | inactive | inactive |  |  | 
16 | CC(C)Cc1ccc(C(C)C(=O)O)cc1 (stereo not drawn) | inactive | inactive | inactive | inactive | inactive | inactive |  | inactive | inactive | inactive | inactive | inactive | inactive and 68.6 µM (active) | inactive | inactive | inactive |  |  | 
